From PubChem BioAssay
A selection: hits, their analogues and other compounds. The true share with any hit is near 4.1%.
ssDAF12 agonist: activates DAF-12 receptor from parasite S. stercoralis; actives 1% (n = 370,000); activation, % at 6.8 µM; HEK293 ssDAF-12/GRIP1 lit1-tk-luc reporter, luminescence; % of 3 µM dafachronic acid response;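 active = activation above the mean over all tested compounds plus 3 SD, cut at about 0.9% in these data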
DAX1 inh-1: inhibitors of human orphan nuclear receptor DAX1 (NR0B1) | P51843 | HEK293 Gal4-DAX1 luciferase reporter, luminescence | inhibition, % at 6.75 µM | actives 0.99% (n = 340,000) | AID 504766;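 active = inhibition above the mean over all tested compounds plus 3 SD, cut at about 4.2% in these data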;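 note: inhibition shows as a rise in luminescence from relieved DAX1 repression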
Target sequence (P51843 207-470 limits assumed): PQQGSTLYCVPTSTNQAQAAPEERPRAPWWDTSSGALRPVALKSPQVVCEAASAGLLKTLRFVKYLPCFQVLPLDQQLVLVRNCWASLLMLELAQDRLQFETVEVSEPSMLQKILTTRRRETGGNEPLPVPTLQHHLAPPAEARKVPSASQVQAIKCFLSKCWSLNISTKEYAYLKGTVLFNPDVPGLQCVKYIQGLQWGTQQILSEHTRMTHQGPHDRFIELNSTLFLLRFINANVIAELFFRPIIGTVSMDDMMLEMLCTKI
hcDAF12 agonist: activators of H. contortus DAF-12 nuclear receptor; actives 1.4% (n = 370,000); activation, % at 6.8 µM; HEK293 hcDAF-12 lit1-tk-luc reporter, luminescence; 0% DMSO, 100% Δ7-dafachronic acid;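 active = activation above the mean of all tested compounds plus 3 SD, cut at about 5.5% in these data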
hgDAF-12 ag: hgDAF-12 agonism, primary luciferase screen. HEK293 GAL4-hgDAF12 UAS-luciferase reporter, agonist luminescence; normalized to butyrate control. activation, % at 6.8 µM. actives 1.8% (n = 370,000);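 active = activation above a cutoff set at the mean of all screened compounds plus 3 SD, cut at about 10% in these data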
DAX1 inh-2: inhibitors of DAX1 repression of SF-1 activated StAR promoter | AID 652010 | actives 1.1% (n = 370,000) | HEK293T StAR-luciferase reporter, SF-1/DAX-1 repression relief | inhibition, % at 6.8 µM;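 active = inhibition above the mean over all tested compounds plus 3 SD, cut at about 3.6% in these data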;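 note: higher inhibition means more luminescence from relief of DAX-1 repression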
hgDAF12 ag: hgDAF-12 agonism, confirmation assay; shares compounds with hgDAF-12 ag; HEK293 GAL4-hgDAF12 luciferase reporter, agonist mode; percent of butyrate response; activation, % at 6.8 µM; actives 80% (n = 3,300);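 active = mean activation over triplicate wells above the hit cutoff derived from the earlier primary screen, cut at about 11% in these data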
LXR ag 2: counter-screen for DAF-12 agonists: agonists of human LXR-beta; 3,300 tested, under 10 active; shares compounds with hgDAF-12 ag; activation, % at 6.8 µM; HEK293 Gal4-LXR luciferase reporter, 24 h; AID 743051;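 active = mean activation of the triplicate above a set limit carried over from the primary screen, none filed active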
Target sequence (P55055 whole entry, looked up, the tested form may be a part): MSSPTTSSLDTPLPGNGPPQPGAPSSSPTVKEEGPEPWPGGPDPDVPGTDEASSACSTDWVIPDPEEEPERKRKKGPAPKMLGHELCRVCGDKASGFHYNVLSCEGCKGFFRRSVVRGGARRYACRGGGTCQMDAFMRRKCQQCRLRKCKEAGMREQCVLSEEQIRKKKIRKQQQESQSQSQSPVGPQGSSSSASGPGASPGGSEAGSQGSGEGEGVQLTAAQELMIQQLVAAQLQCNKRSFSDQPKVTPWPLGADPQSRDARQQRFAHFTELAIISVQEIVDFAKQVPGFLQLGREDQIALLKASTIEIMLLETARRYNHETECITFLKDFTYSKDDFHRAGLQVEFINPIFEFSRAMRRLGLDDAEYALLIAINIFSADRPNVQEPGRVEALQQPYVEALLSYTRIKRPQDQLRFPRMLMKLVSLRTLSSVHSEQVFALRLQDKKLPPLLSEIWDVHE
Large screens that a line does not name were inactive (follow-up assays come after a bar, where shown).

CCCCCN(C(=O)CCC(=O)OCC(=O)N(C)C1CCCCC1)c1c(N)n(CCCC)c(=O)[nH]c1=O	hgDAF-12 ag 14 | hgDAF12 ag inactive | LXR ag 2 inactive
Nc1c(C(=O)Nc2ccccc2)sc2nc(N3CCOCC3)c3c(c12)CCCC3	hgDAF-12 ag 14.6, DAX1 inh-2 3.8 | hgDAF12 ag inactive | LXR ag 2 inactive
NNC(=O)c1ccc2nc(-c3ccc(Br)cc3)cn2c1	hgDAF-12 ag 15 | hgDAF12 ag 18 | LXR ag 2 inactive
O=C(Nc1ccc(N2CCCC2)c(Cl)c1)c1cccs1	hgDAF-12 ag 20, DAX1 inh-2 4.0 | hgDAF12 ag 19 | LXR ag 2 inactive
CCOc1ccc(/C=N/NS(=O)(=O)c2ccc(C)cc2)cc1OC	none
COc1ccc(N(C)C(=O)c2sc(Cl)nc2C)cc1	none
CC(OC(=O)c1cccc(S(=O)(=O)N2CCOCC2)c1)C(=O)NC1CCCCC1C (stereo unspecified)	hgDAF-12 ag 18 | hgDAF12 ag inactive | LXR ag 2 inactive
COc1ccc(OC)c(S(=O)(=O)Nc2ccc(C(=O)Nc3cc(C)on3)cc2)c1	hgDAF-12 ag 16 (no result: DAX1 inh-1) | hgDAF12 ag inactive | LXR ag 2 inactive
CCOC(=O)c1cccc(NC(=O)CN(C)S(=O)(=O)c2cc3ccccc3s2)c1	none (no result: DAX1 inh-1)
O=C(OCC(=O)N1CCOCC1)c1ccccc1Cc1ccccc1	hcDAF12 agonist 6.3, hgDAF-12 ag 17, DAX1 inh-2 4.1 | hgDAF12 ag 18 | LXR ag 2 inactive
O=C(O)CCc1ncc(C(F)(F)F)cc1Cl	none
CN(C)c1ccc(/C=N/OC(=O)Nc2ccccc2)cc1	hcDAF12 agonist 5.8, hgDAF-12 ag 14 | hgDAF12 ag 18 | LXR ag 2 inactive
COC(=O)[C@H](C(C)C)N1Cc2nnn(CC3CCCCC3)c2-c2ccccc2S1(=O)=O	none (no result: DAX1 inh-1)
Nc1[nH]c(C(=O)c2ccc(Br)cc2)c(-c2ccccc2)c1C(=O)NCCc1c[nH]c2ccccc12	none (no result: DAX1 inh-1)
CN1CCC(N[C@@H](Cc2ccccc2)C(=O)NCC(c2ccccc2)c2ccccc2)(C(=O)NC2CCCCC2)CC1	none (no result: DAX1 inh-1, DAX1 inh-2)
COc1ccc2ccc(=O)oc2c1	none
C=CCN(C(=O)[C@@H](C)[C@@H](O)c1ccc(Cl)cc1)c1ccccc1	none (no result: DAX1 inh-1)
CCOc1ccc(OCc2cccc(C(=O)N3CCCCCC3)c2)cc1	hgDAF-12 ag 16, DAX1 inh-2 3.8 | hgDAF12 ag 16 | LXR ag 2 inactive
O=C(Nc1ccc(N2CCOCC2)c(Cl)c1)c1c(F)c(F)c(F)c(F)c1F	none
Cc1ccc(CSc2nnc(-c3cccs3)o2)cc1C	none (no result: DAX1 inh-1)
COc1cc(OC)c(C2=NOC(C(=O)N3CCc4ccccc4C3)C2)cc1Cl (stereo unspecified)	hgDAF-12 ag 14 | hgDAF12 ag inactive | LXR ag 2 inactive
COC(=O)[C@]12C[C@H](CC(=O)NCc3cccs3)C(=O)N(CCc3ccc(OC)c(OC)c3)C1=C[C@H](C(C)(C)C)O[C@@H]2C	none (no result: DAX1 inh-1)
Cc1nonc1C1CCCN1C(=O)c1cc(COc2ccc(F)cc2F)on1 (stereo unspecified)	hgDAF-12 ag 15 | hgDAF12 ag 12 | LXR ag 2 inactive
CC1CSc2ccccc2NC1=S (stereo unspecified)	none
COC(=O)[C@H](C(C)C)N(CCCc1cn(Cc2ccc(C)cc2)nn1)S(=O)(=O)c1ccccc1Br	none (no result: DAX1 inh-1)
COc1ccc(NC(=O)CSC2CCCCC2)cc1	hgDAF-12 ag 22.7 | hgDAF12 ag 15.2 | LXR ag 2 inactive
COc1ccc(-c2nc(Cn3c(SCc4cccc(F)c4)nc4ccncc43)c(C)o2)cc1OC	none
Cc1cc(C)cc(OC[C@@H](O)CN2CCC(C(O)(c3ccccc3)c3ccccc3)CC2)c1	none (no result: DAX1 inh-1)
Cc1ccccc1OCCNC(=O)c1ccc2ccccc2n1	hgDAF-12 ag 15 | hgDAF12 ag 12 | LXR ag 2 inactive
COC(=O)C[C@H]1CC[C@H]2[C@@H](COc3ccc(NC(=O)Nc4ccccc4)cc3C(=O)N2C)O1	none (no result: DAX1 inh-1)
O=C(Nc1cc(-c2ccccc2)[nH]n1)c1ccccc1	hgDAF-12 ag 14 | hgDAF12 ag 16 | LXR ag 2 inactive
COC(=O)[C@]12C[C@H](CC(=O)NCCCCc3ccccc3)C(=O)N(CCC3=CCCCC3)C1=C[C@H](C(C)C)O[C@@H]2C1CC1	none (no result: DAX1 inh-1)
CC1Cc2ccccc2N1C1=CC(=O)CCC1 (stereo unspecified)	none
COc1ccccc1NS(=O)(=O)c1cccs1	none
C/C=C/C(=O)N1CCc2cc(S(=O)(=O)N(C)Cc3ccco3)ccc21	none (no result: DAX1 inh-1)
Cc1nc(NC(=O)c2ccc3c(c2)OCO3)ccc1Br	DAX1 inh-1 4.3, hgDAF-12 ag 16 | hgDAF12 ag 14 | LXR ag 2 inactive
Cc1ncc(S(=O)(=O)c2ccccc2)c(-c2ccccc2)n1	none
Cc1sc(NC(=O)c2ccccc2)c(C#N)c1-c1ccccc1	hgDAF-12 ag 15.7 | hgDAF12 ag 11.7 | LXR ag 2 inactive
CCC(C)N1C(=O)S/C(=C/c2ccc(N3CCOCC3)cc2C)C1=O (stereo unspecified)	none
O=C(CCNC(=O)c1ccccc1Cl)NNC(=O)c1ccccc1O	none
CNc1cccc(-c2cccc(O)c2)n1	hgDAF-12 ag 17 (no result: DAX1 inh-1) | hgDAF12 ag inactive | LXR ag 2 inactive
Cc1csc(NC(=O)c2ccc(Br)s2)n1	hgDAF-12 ag 17 | hgDAF12 ag 13 | LXR ag 2 inactive
CCCCn1cnc2c(=O)[nH]ccc21	none (no result: DAX1 inh-1)
C/C(=N\Nc1nccnc1Cl)c1ccc([N+](=O)[O-])cc1	hgDAF-12 ag 15 | hgDAF12 ag inactive | LXR ag 2 inactive
Cc1ccc(-c2nc3ccc(Cl)cc3n2OC(C)C(=O)O)cc1 (stereo unspecified)	hgDAF-12 ag 23 | hgDAF12 ag 13 | LXR ag 2 inactive
COc1cc(/C=N/O)ccc1OCc1ccccc1Cl	hgDAF-12 ag 14 | hgDAF12 ag 16 | LXR ag 2 inactive
CCOC(=O)c1cnc(SCCc2ccccc2)nc1N	ssDAF12 agonist 1.4, hgDAF-12 ag 16, DAX1 inh-2 4.5 | hgDAF12 ag 20 | LXR ag 2 inactive
CN1CCN(c2ccc(-c3cc(NC=O)c4ncc(-c5ccc(F)cc5)n4c3)cc2)CC1	hgDAF-12 ag 17 (no result: DAX1 inh-1) | hgDAF12 ag inactive | LXR ag 2 inactive
O=C(NCCc1ccccc1)OCc1cn(-c2ccc(F)c(F)c2)nn1	none (no result: DAX1 inh-1)
COc1ccccc1C(=O)NC1CCCCN(Cc2ccccc2C)C1=O (stereo unspecified)	none (no result: DAX1 inh-1)
O=C1c2ccccc2CN2C(=O)c3ccccc3CN12	none
O=C(/C(C=Nc1cc2c(oc1=O)CCCC2=O)=C(\O)c1ccccc1)c1ccccc1	hgDAF-12 ag 14 | hgDAF12 ag inactive | LXR ag 2 inactive
O=C(N/N=C/c1cn(-c2ccccc2)nc1-c1cc2ccccc2o1)c1c[nH]c2ccccc12	hgDAF-12 ag 19 | hgDAF12 ag 13 | LXR ag 2 inactive
CCNC(=O)OCCN1C(=O)CCC12CCC(c1ccc(Cl)cc1)CC2 (stereo unspecified)	none (no result: DAX1 inh-1)
